# From PubChem BioAssay
# DT40 TDP1 no CPT: qHTS for Inhibitors of human tyrosyl-DNA phosphodiesterase 1 (TDP1): qHTS in cells in absence of CPT | 15% of 420,000 active | DT40 Tdp1-/- hTDP1 cells, no CPT, ATP luminescence, 48 h | Potency, µM (top dose mostly 46.2 µM), inactives show at the top dose activity change, negative = growth inhibition, usual class: inhibitors; also: nearly all actives have a fitted effect of over 55% in size
#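 Growth of hTDP1-complemented DT40 Tdp1-knockout cells is measured by ATP luminescence after at least 48 hr compound exposure at 37 °C, with DMSO substituting for the 20 nM CPT used in the parallel screen.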
# Gal4-VP16 FLuc: VP16 counterscreen qHTS for inhibitors of ROR gamma transcriptional activity; Drosophila S2 Gal4-VP16 UAS-luciferase, luminescence, 20 h; Potency, µM (series often up to 53.6 µM), inactives show top-dose activity, negative = inhibition, usual class: inhibitors; 3.5% of 310,000 active;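 also: Gal4-VP16 expression switched on by copper sulfate through the metallothionein promoter; nearly all actives have a fitted effect of over 50% in size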
# TDP1 cell CPT: qHTS for Inhibitors of human tyrosyl-DNA phosphodiesterase 1 (TDP1): qHTS in cells in presence of CPT; chicken DT40 Tdp1-/-;hTDP1 cells + 20 nM CPT, ATP luminescence, 48 h; Potency, µM (highest dose often 46.2 µM), without a hit: at the top dose activity change, negative = growth inhibition, actives largely listed as inhibitors; 12% of 420,000 active; AID 686979, 2013; also: nearly all actives have a fitted effect of over 55% in size
#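 Chicken DT40 Tdp1-/- cells complemented with human TDP1, 400 cells/well, exposed to compounds plus 20 nM camptothecin for at least 48 h at 37 C; viability read as ATP content by CellTiter-Glo luminescence.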
# RORg inh: qHTS for inhibitors of ROR gamma transcriptional activity; Nuclear receptor ROR-gamma (Mus musculus), P51450; Drosophila S2 Gal4-RORgamma UAS-luciferase reporter, 20 h; Potency, µM (doses to about 53.6 µM), for inactives: at the top dose activity change, negative = inhibition, most hits filed as inhibitors; 5.4% of 310,000 active; also: nearly all actives have a fitted effect of over 60% in size
#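 Compounds are pin-transferred onto Drosophila Schneider cells expressing a copper-inducible Gal4–ROR gamma transactivation domain fusion. After 1 hr, copper sulfate is added to 700 uM final; luciferase is read 20 hr later.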
# 12-LOX inh: Primary qHTS assay for inhibitors of human arachidonate 12S-lipoxygenase (ALOX12): Round 2. Polyunsaturated fatty acid lipoxygenase ALOX12 (Homo sapiens), P18054. purified 12hLO, xylenol orange hydroperoxide absorbance. Potency, µM (series often up to 108 µM), inactives show at the top dose activity change, negative = inhibition, actives largely listed as inhibitors. 1.1% of 580,000 active. AID 1671190, 2021
#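 Hydroperoxide product was detected by ferrous iron/xylenol orange as the 573 to 405 nm absorbance ratio. Arachidonic acid at 40 uM (final) was turned over for 30 min at room temperature by 150 nM human 12hLO, pH 7.0 Hepes buffer, after 15 min compound preincubation.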
# ELG1 DNA repair: qHTS screen for small molecules that inhibit ELG1-dependent DNA repair in human embryonic kidney (HEK293T) cells expressing luciferase-tagged ELG1 | Potency, µM (doses to about 46.1 µM), without a hit: at the highest dose activity change, negative = inhibition, hits mostly inhibitors | 2.3% of 330,000 active | HEK293T ELG1-luciferase reporter, luminescence, 16 h; DNA damage induced by 5-fluorouridine | AID 504467, 2011; also: nearly all actives have a fitted effect of over 55% in size
#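 Cells (2,000 per well) received 5-fluorouridine plus test compound or DMSO and were incubated 16 hr at 37 °C, 5% CO2. Luciferase activity was read by luminescence 30 min after ONE-Glo addition; signal suppression marked inhibition of damage-induced ELG1 function.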
# ELG1 FLuc counter: qHTS screen for small molecules that inhibit ELG1-dependent DNA repair: Hit Confirmation in Cell-Based Luciferin Assay | Potency, µM (doses to about 46.1 µM), without a hit: top-dose activity change, negative = inhibition, actives largely listed as inhibitors | AID 624247, 2012 | cell-free firefly luciferase luminescence counter-screen, ViewLux | 3% of 350 active | shares compounds with ELG1 DNA repair
# ELG1 Luc conf: HTS assay for small molecules that inhibit ELG1-dependent DNA repair in human embryonic kidney (HEK293T) cells expressing luciferase-tagged ELG1: Hit Confirmation; shares compounds with ELG1 DNA repair; 68% of 670 active; HEK293T ELG1-luciferase levels, luminescence; cells co-treated with 5-fluorouridine; Potency, µM (top dose mostly 46.1 µM), for the others: at the top dose activity change, negative = inhibition, usual class: inhibitors; also: nearly all actives have a fitted effect of over 55% in size
# Target sequence (Q96QE3 whole entry, looked up): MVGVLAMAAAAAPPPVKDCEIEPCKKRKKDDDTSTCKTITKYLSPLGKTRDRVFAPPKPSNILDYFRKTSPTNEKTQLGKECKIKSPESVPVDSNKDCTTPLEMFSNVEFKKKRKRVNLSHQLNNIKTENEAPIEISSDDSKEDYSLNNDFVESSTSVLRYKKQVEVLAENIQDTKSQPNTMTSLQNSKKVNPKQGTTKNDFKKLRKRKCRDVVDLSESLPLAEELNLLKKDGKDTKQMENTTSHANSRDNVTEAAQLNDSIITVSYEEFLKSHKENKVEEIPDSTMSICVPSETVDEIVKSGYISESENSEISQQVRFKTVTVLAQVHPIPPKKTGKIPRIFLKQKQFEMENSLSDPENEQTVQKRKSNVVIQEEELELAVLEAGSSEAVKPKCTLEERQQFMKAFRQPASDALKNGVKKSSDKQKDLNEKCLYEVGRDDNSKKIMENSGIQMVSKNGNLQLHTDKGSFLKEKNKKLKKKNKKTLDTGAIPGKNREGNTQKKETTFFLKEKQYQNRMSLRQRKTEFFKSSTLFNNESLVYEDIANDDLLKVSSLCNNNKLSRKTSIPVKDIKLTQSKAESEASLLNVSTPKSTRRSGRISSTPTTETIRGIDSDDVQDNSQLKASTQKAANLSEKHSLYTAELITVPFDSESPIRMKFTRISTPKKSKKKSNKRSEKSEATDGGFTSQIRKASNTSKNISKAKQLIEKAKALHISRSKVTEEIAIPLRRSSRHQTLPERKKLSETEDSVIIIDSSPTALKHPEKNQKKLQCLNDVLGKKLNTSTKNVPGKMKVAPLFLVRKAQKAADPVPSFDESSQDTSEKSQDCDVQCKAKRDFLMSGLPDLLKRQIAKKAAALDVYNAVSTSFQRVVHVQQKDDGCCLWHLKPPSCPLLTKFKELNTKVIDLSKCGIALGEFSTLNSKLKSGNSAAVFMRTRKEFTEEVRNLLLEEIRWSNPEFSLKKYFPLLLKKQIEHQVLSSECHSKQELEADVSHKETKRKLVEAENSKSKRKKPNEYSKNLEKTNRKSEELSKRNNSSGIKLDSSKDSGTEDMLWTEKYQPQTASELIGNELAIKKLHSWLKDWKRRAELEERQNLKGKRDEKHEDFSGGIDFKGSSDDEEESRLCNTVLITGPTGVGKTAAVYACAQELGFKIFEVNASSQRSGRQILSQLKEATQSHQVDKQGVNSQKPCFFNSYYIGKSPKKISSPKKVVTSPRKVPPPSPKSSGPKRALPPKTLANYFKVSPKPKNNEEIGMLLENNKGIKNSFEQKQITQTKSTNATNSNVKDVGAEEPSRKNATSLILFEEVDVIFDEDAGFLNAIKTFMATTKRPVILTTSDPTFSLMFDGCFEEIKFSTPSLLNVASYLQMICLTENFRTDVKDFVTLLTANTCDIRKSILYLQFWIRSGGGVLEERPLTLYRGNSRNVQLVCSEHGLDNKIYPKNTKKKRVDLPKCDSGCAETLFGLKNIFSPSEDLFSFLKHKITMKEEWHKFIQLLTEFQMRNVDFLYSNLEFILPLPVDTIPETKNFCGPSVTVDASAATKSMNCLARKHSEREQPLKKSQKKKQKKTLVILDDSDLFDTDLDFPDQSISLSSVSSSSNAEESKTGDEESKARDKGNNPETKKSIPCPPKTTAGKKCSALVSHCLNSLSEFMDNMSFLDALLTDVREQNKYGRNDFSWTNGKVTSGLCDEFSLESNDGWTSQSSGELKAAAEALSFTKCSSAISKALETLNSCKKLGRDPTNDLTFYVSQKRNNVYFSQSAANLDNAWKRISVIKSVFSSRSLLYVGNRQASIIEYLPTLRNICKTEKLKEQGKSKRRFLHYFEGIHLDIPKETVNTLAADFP
# ELG1-Luc MMS: MMS-stimulated human ELG1 repair inhibition, confirmed; shares compounds with ELG1 DNA repair; 53% of 670 active; Potency, µM (doses to about 46.1 µM), without a hit: top-dose activity change, negative = inhibition, usual class: inhibitors; AID 624249; HEK293T luciferase-tagged ELG1 level, MMS stimulated; also: nearly all actives have a fitted effect of over 60% in size
# ELG1 5-FU: qHTS screen for small molecules that inhibit ELG1-dependent DNA repair: Hit Confirmation with 5FU Viability; shares compounds with ELG1 DNA repair; cell viability with 5-FU, ELG1-dependent repair; Potency, µM (series often up to 46.1 µM), inactives show at the highest dose activity change, negative = viability loss, usual class: cytotoxic; 670 tested, under 10 active; AID 624250, 2012;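 also: ELG1-luc HEK293T cells cotreated with 5-fluorouridine at 10 µM final; viability measured 16 h after compound addition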
# ELG1 MMS cell: qHTS screen for small molecules that inhibit ELG1-dependent DNA repair: Hit Confirmation with MMS Viability. shares compounds with ELG1 DNA repair. Cell viability with MMS, ELG1-dependent DNA repair. Potency, µM (top dose mostly 46.1 µM), for the others: at the top dose activity change, negative = viability loss, actives largely listed as cytotoxic. 33% of 670 active. AID 624251, 2012;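 also: ELG1-luc HEK293T cells co-treated with 10 µM MMS; viability read 16 h after compound addition; nearly all actives have a fitted effect of over 60% in size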
# Cell viab unstim: qHTS screen for small molecules that inhibit ELG1-dependent DNA repair: Hit Confirmation with Unstimulated Viability Assay; shares compounds with ELG1 DNA repair; AID 624252, 2012; Potency, µM (highest dose often 45.9 µM), for the others: at the highest dose activity change, negative = loss of viability, most hits filed as cytotoxic; 8% of 900 active; cell viability counter-screen, unstimulated, luminescence;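 also: compound exposure lasted 16 hours before reading; nearly all actives have a fitted effect of over 55% in size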
# FLuc enzyme: qHTS screen for small molecules that inhibit ELG1-dependent DNA repair: Hit Confirmation in Biochemical Luciferin Assay | 10% of 350 active | purified firefly luciferase, luminescence counter-screen | AID 624253, 2012 | shares compounds with ELG1 DNA repair | Potency, µM (titrated, usually from 57.5 µM), for the others: at the top dose activity, negative = inhibition, most hits filed as inhibitors
# The depositor's hits bear a star; ? = inconclusive; . = not tested or not shown; [ ] = remark or other dose. A selection: hits, their analogues and other compounds. The true share with any hit is near 15%. Calls follow the shape of the dose curve; as a rule, active = well fitted curve in the direction sought with a large enough effect; inconclusive = small, poorly fitted or top-dose-only effect, or another doubt; inactive = no such curve, though single readings can be large; an effect the other way counts as inactive or inconclusive. % is scaled to controls: 0 for no effect and ±100 for the full control effect; potency is read from the fitted curve at half-maximal effect.
SMILES,DT40 TDP1 no CPT,Gal4-VP16 FLuc,TDP1 cell CPT,RORg inh,12-LOX inh,ELG1 DNA repair,ELG1 Luc conf,ELG1-Luc MMS,ELG1 5-FU,ELG1 MMS cell,Cell viab unstim,others
CCOCCCNC(=O)C1CCN(c2cc(C)nc3c(-c4ccc(OC)c(OC)c4)c(C)nn23)CC1,?,-7%,-26%,-37%,0%,2.6µM*,?,17%,?,1%,-19%,
COc1ccc(-c2nnc(SC(C)C(=O)Nc3cccc(Cl)c3)o2)cc1 (stereo not drawn),?,?,-26%,-33%,16%,?,.,.,.,.,1%,
COc1cc(C(=O)OC2CSCC2NC(=O)c2ccccc2)cc(OC)c1OC (stereo not drawn),?,-9%,?,6%,0%,4.1µM*,10µM*,1%,?,?,?,
CCC1c2ccsc2CCN1C(=O)/C=C/c1cccc(C)c1 (stereo not drawn),.,.,.,.,6%,.,.,.,.,.,.,
CCCn1c(N2CCN(CC(=O)c3c(C)n(C)c4ccc(OC)cc34)CC2)nc2c1c(=O)[nH]c(=O)n2C,21µM*,?,?,21%,?,1.5µM*,3.5µM*,?,?,-18%,?,ELG1 FLuc counter=-6%;FLuc enzyme=-15%
c1ccc(OCCn2cnc3ccccc32)cc1,?,3%[0.365 µM],?,8%,?,?,.,.,.,.,.,
CC(Sc1nnc(CN2CCCC2)n1Cc1ccccc1)C(=O)Nc1ccccc1 (stereo not drawn),-5%,.,-10%,.,?,-4%,.,.,.,.,.,
COc1ccc(-c2csc3ncnc(Nc4cc(OC)c(OC)c(OC)c4)c23)cc1,.,.,.,.,-25%,.,.,.,.,.,.,
CN(C)c1cccc(C(=O)NNC(=O)CN2C(=O)C3CC=CCC3C2=O)c1 (stereo not drawn),-8%,.,11%,.,6%,?,.,.,.,.,-14%,
CC1=C(C(=O)NCC2Cn3cccc3C(=O)N2Cc2ccccc2)C2(CCCCC2)OC1=O (stereo not drawn),.,.,.,.,-2%,.,.,.,.,.,.,
O=c1c2ccccc2oc2c1oc1ccccc12,?,.,?,.,?,?,.,.,.,.,-15%,
O=C([C@@H]1C[C@H](F)CN1S(=O)(=O)Cc1ccccc1Cl)N1CCc2ccccc2C1,.,.,.,.,33%,.,.,.,.,.,.,
CC1(C)Cc2c(C#N)c(SCCOc3ccccc3)nc(N3CCOCC3)c2CO1,?,-18%,?,-5%,0%,2.5µM*,3.5µM*,?,?,-9%,?,
CCc1nc(CN2CCN(c3ccc(C(F)(F)F)cn3)CC2)c(C)[nH]1,6.5µM*,-4%,12µM*,3%,0%,?,?,3.1µM*,-3%,4.4µM*,?,
NC(=S)NN=C(c1ccc(Br)cc1)C1CC1,?,.,?,.,-4%,.,.,.,.,.,.,
COc1cc2c(cc1OC)-c1cc(N3CCc4ccccc43)nc(=O)n1CC2,?,-8%,?,-1%,0%,?,2.8µM*,26%,?,?,?,
O=C(/C=C/c1ccc(F)cc1)NC(=S)NNC(=O)c1cnccn1,3.3µM*,1%,3.7µM*,-19%,0%,2.3µM*,?,20µM*,-8%,-14%,-13%,
CC(C)CCNC(=O)c1cnc2n1CCN(Cc1ccc3c(c1)CCO3)CC2,.,.,.,.,-2%[176 µM],.,.,.,.,.,.,
Nc1cc(Cl)ccc1Sc1ccccc1,.,.,.,.,-13%,.,.,.,.,.,.,
CCOc1cccc(-c2nnc(SCC(=O)Nc3cc(C)ccc3OC)n2N)c1,?,1%,-23%,?,0%,0.58µM*,?,-18%,9%,0%,-5%,ELG1 FLuc counter=1%;FLuc enzyme=-8%
CCN1C(=O)/C(=C\c2ccco2)C(C(=O)OC)=C1C,-13%,-5%,0%,6%,-10%,0%,.,.,.,.,.,
C=CCc1c(OC(C)=O)c2ccccc2n(C)c1=O,-13%,-1%,-22%,5%,-16%,3.3µM*,?,7.1µM*,0%,10µM*,?,
